The entries come from a sample that favours hits as a whole.
ROC1-CUL1 inh = human ROC1-CUL1 E3 ligase inhibition; P62877+Q13616; in vitro K48 di-Ub FRET, acceptor:donor ratio, 45 min; inhibition, % at 10 µM; actives 0.6% (n = 140,000); in the data active = inhibition above about 25%
Target sequence (P62877 whole entry, looked up): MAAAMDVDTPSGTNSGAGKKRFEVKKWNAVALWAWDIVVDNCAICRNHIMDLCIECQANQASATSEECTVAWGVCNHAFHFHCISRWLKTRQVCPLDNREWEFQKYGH
Target sequence (Q13616 whole entry, looked up): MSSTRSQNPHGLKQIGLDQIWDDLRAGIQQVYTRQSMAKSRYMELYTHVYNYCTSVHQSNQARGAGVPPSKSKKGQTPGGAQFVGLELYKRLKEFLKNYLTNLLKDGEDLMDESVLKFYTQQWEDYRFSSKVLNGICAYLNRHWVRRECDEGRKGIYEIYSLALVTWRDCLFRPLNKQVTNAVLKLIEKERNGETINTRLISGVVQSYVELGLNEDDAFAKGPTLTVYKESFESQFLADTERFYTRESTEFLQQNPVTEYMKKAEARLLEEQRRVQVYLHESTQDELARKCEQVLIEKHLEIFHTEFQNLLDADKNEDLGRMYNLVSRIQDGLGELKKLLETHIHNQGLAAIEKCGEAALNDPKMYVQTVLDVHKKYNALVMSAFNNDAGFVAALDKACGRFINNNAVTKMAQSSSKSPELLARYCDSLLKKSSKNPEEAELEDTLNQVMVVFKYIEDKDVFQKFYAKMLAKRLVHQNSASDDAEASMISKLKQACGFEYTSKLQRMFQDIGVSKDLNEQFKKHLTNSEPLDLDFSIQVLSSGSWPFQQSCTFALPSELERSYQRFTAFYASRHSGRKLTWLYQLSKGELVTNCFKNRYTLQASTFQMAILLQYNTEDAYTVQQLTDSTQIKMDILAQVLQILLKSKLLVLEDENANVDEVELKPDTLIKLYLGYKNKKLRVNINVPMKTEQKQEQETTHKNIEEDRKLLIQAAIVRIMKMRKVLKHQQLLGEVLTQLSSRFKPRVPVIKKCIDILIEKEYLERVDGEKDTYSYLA
An asterisk follows results filed as active.

SMILES	ROC1-CUL1 inh
N/C(=N/N=C\c1ccc([N+](=O)[O-])o1)c1cnccn1	-5.6
O=C(O)COc1ccc(/C=C2/SC(=O)N(Cc3ccc(F)cc3)C2=O)cc1Br	5.1
CCOC(=O)c1cc(-c2ccc(/C=C(\C#N)c3nc4ccc(C)cc4[nH]3)o2)ccc1Cl	-4.1
COC(=O)CN1C(=O)S/C(=C/c2ccc(-c3cccc(C(=O)O)c3C)o2)C1=O	6.5
Cc1ccc(/C=C/C(=O)C2C=CC=CC(=O)C2=O)c(C)c1 (stereo not given)	0.0
Cc1[nH]n(-c2ccccc2)c(=O)c1C(C[N+](=O)[O-])c1ccc(Cl)cc1 (stereo not given)	1.8
CCOC(=O)C1=C(C)N=c2s/c(=C\c3ccc4c(c3)OCO4)c(=O)n2C1c1ccc(OC)cc1 (stereo not given)	10.4
Cc1ccccc1NC(=O)CN1C(=O)S/C(=C\c2ccc(-c3cc(C(=O)O)ccc3Cl)o2)C1=O	27.6*
COc1ccc(OC)c(C(=O)O)c1N	4.9
CCOc1cc(C(c2c(C)[nH][nH]c2=O)c2c(C)[nH][nH]c2=O)cc(I)c1OC	-7.5
COc1ccc(C2C3=C(N=c4s/c(=C/c5c[nH]c6ccccc56)c(=O)n42)c2ccccc2CC3)cc1OC (stereo not given)	-3.0
O=C1NN(c2ccc(I)cc2)C(=O)/C1=C\c1cccs1	3.6
O=C(/C=C/C(=O)c1ccccc1)c1ccccc1	26.7*
CCCCN1C(=O)C(=Cc2ccco2)C(=O)N(CCCC)C1=S	98.9*
N/C(=N\O)c1nccnc1N1CCN(Cc2ccccc2)CC1	0.3
CCc1cccc(C)c1NS(=O)(=O)c1cc2[nH]c(=O)c(=O)[nH]c2cc1C	43.5*
CC1=CC(C)=C2C=CC(=O)C(=O)C2O1 (stereo not given)	98.7*
CC(=O)C1=NC(=O)c2ccccc2C1O (stereo not given)	53.5*
Cc1ccccc1CNC(=O)C1CCN(S(=O)(=O)N(C)C)CC1	9.1
CCC(C)NS(=O)(=O)c1ccc(OC)c(C(=O)O)c1 (stereo not given)	-1.2
N#CC1=c2s/c(=C\c3ccccc3C(F)(F)F)c(=O)n2C(=N)C(C#N)C1c1ccccc1C(F)(F)F (stereo not given)	3.5
COc1cccc(C2C3=C(N=c4s/c(=C/c5ccc(O)c(OC)c5)c(=O)n42)c2ccccc2CC3)c1 (stereo not given)	-4.0
COc1ccc(F)c(CN2CCCC3(CCN(S(=O)(=O)N(C)C)C3)C2=O)c1 (stereo not given)	8.5
CCCCC1(C)OC(=O)C(=Cc2ccc(-c3cc(C(=O)O)ccc3Cl)o2)C(=O)O1 (stereo not given)	85.0*
CCOc1ccc(/C=C2/C(=O)NN(c3cccc(F)c3)C2=O)cc1OC	-4.8
SMILES	ROC1-CUL1 inh
O=C1CC(c2cccc(Cl)c2)CC2=C1C(c1cccnc1)n1ncnc1N2 (stereo not given)	13.1
CCCN1C(=O)/C(=C\c2ccc(-c3cc(C(=O)O)ccc3C)o2)C(=O)N(c2ccccc2)C1=S	45.1*
CCOc1ccc(S(=O)(=O)NC2CCCC2)c(C)c1C	1.4
CN1CCC(N2CCCC(C(=O)NCc3ccccc3)C2)CC1 (stereo not given)	-2.1
O=C1NN(c2ccc(Cl)c(Cl)c2)C(=O)/C1=C/c1cc2c(cc1[N+](=O)[O-])OCO2	64.0*
O=C1NN(c2ccc(I)cc2)C(=O)/C1=C\c1ccc(O)cc1O	-15.2
COc1cc(C(=O)Oc2cc(C)c(Br)cc2C(C)C)cc(OC)c1OC	5.7
CCCCOc1ccc(C(=O)Nc2ccc3nc(SCC(=O)N4CCCC4)sc3c2)cc1	2.1
Nc1c(C=C2C=Nc3ccccc32)c(=O)nc2sc(C(F)(F)F)nn12	-4.0
O=S(=O)(O)CCCSc1ccccc1	-10.4
O=C1Oc2ccccc2C(=O)C1Sc1ccc(Cl)cc1 (stereo not given)	-0.6
Cc1ncoc1C(=O)NC1CC(=O)N(Cc2ccccc2C(F)(F)F)C1 (stereo not given)	-5.5
CC(C)N1C(=O)/C(=C/c2ccc3c(c2)OCO3)C(=O)N(Cc2ccco2)C1=O	101.8*
Cc1ccc(/C=C/C(=O)Nc2ccccc2C(N)=O)o1	0.4
CN1C(=O)/C(=C/c2cc(Br)c(Sc3ccc(Cl)cc3)o2)C(=O)NC1=S	48.1*
C1CSC(C2NCCS2)N1 (stereo not given)	6.0
Cc1ccc(C2=NN=C(c3ccc(C)cc3)CC(c3ccc(Cl)cc3)=C2)cc1	-12.0
CC[n+]1c(/C=C/c2ccc3c(c2)c2ccccc2n3C)ccc2ccccc21	69.3*
Cc1ccc(OC2CCN(Cc3ccncc3)CC2)c(C(=O)N2CCCO2)c1	-2.5
COc1ccc(-c2cccc(-c3ccn(CC4CCCCO4)n3)c2)nn1 (stereo not given)	8.5
O=c1c(N=Nc2c(Cl)cc([N+](=O)[O-])cc2Cl)c(-c2ccc([N+](=O)[O-])cc2)[nH]n1-c1ccccc1	0.2
COc1ccc(/C=C2/C(=O)NN(c3ccc(Br)cc3)C2=O)cc1	7.0
Brc1ccc(-c2cn3ccncc3n2)cc1	29.1*
O=C1NN(c2ccc(Br)cc2)C(=O)/C1=C\c1ccc2c(c1)OCO2	7.9
CCCC(C(=O)O)N1C(=O)/C(=C/c2ccc(F)cc2)SC1=S (stereo not given)	7.4
SMILES	ROC1-CUL1 inh
Cc1[nH]n(-c2ccccc2)c(=O)c1CCc1ccccc1	-3.7
CCOc1cc(/C=C2/C(=O)NN(c3ccc(I)cc3)C2=O)cc(Br)c1OC(C)=O	65.8*
CCOC(=O)N1CCC(NC2CCN(c3ccc(NC(=O)CCc4ccccc4)cc3)CC2)CC1	5.5
COc1ccc2c(c1)Cc1sc(NC(=O)c3ccccc3C)nc1-2	32.1*
CCN(CC1CCCN(CCc2cccc(F)c2)C1)C(=O)Cn1ccnc1 (stereo not given)	6.4
COCCS(=O)(=O)c1ncc(CN2CCCC(O)C2)n1Cc1ccccc1 (stereo not given)	-5.6
O=C1NN(c2ccc(F)cc2)C(=O)/C1=C/c1ccccc1O	2.1
CN(c1ccccc1)c1ccc(/C=C2\C(=O)NN(c3ccccc3)C2=O)cc1	30.6*
CC(=C/C(=O)O)/C=C/c1ccc(Cl)o1	-0.5
Cc1ccc(N(CC(O)C(O)C(O)CO)C2=NC(=O)NC(=O)C2)cc1C (stereo not given)	0.5
COC(=O)c1c(NC(=O)CN(C)C)sc(C(=O)N(C)C)c1C	-5.4
Cc1ccnc(NC(c2ccsc2)c2ccc3cccnc3c2O)c1 (stereo not given)	-6.9
CC(=O)Nc1c([N+](=O)[O-])cccc1C(C)(C)C	-1.9
COc1ccc(C(=O)c2cc(C)ccc2OC)cc1	-1.2
C#CCOc1ccc(/C=C2\C(=O)N(c3ccc(S(N)(=O)=O)cc3)N=C2C(F)(F)F)cc1OCC	-0.8
CN(Cc1n[nH]c2c1CCCCC2)CC1(c2cccc(F)c2)CCOC1 (stereo not given)	8.7
Cc1[nH]n(-c2ccccc2)c(=O)c1C(c1ccc(C(=O)O)cc1)c1c(C)[nH]n(-c2ccccc2)c1=O	-11.9
O=C1/C(=C\c2cccs2)C(c2ccccc2)=NN1c1ccc(Cl)c(Cl)c1	-4.6
C=CCn1c(SCC(=O)Nc2ccccc2F)nc2sc3c(c2c1=O)CCC3	-5.4
Cc1cccc(/C=N/Nc2cc(N3CCCCC3)nc(N3CCCCC3)n2)c1	1.3
COc1cc(/C=C2\C(=O)NN(c3ccccc3)C2=O)cc(Br)c1OCCCOc1cccc(C)c1	45.1*
CCOc1cc(/C=C2\C(=O)NN(c3ccccc3)C2=O)cc(Br)c1OCc1ccc(C)cc1	8.6
O=C1NC(=S)N=C1Cc1ccc(-c2cc(C(=O)O)ccc2Cl)o1	10.3
CCOC(=O)C1=C(c2ccccc2)N=c2s/c(=C\c3ccc(N(CC)CC)cc3O)c(=O)n2C1c1ccc(SC)cc1 (stereo not given)	47.2*
N#CC1C=C(C(=O)O)C(=O)N=C1SCc1ccccc1Cl (stereo not given)	73.1*
SMILES	ROC1-CUL1 inh
CCN1CCN(CCCNC(=O)c2ccc3c(c2)sc2nc(-c4ccc(C)cc4)cn23)CC1	-53.7
CC1(C)CC(=O)C(C(c2ccccc2OC(=O)c2ccccc2)C2C(=O)CC(C)(C)CC2=O)C(=O)C1	-11.3
C[N+]1(C)CCC(C2c3ccccc3CSc3sccc32)CC1 (stereo not given)	-3.2
CCCc1cc(=O)[nH]c(Sc2ccc([N+](=O)[O-])cc2[N+](=O)[O-])n1	3.5
Nc1nc(N)c2c(F)cccc2n1	13.1
Cc1ccc(NC(=O)c2nc3ccccc3s2)cc1	-9.7
CNC(=O)c1ccccc1NC(=O)c1ccc(C(C)(C)C)cc1	-10.6

Assay outcomes: PubChem, Pan Lab, Icahn School of Medicine at Mount Sinai
